Molecules are shown by their SMILES. Several values for one entry are separate records, joined by “and”; a condition that tells them apart may be missing. Equal entries are not always repeated. Where a structure was tested more than once in an assay, its records may differ in their call. Activity calls are given as the source filed them. The calls were made as follows: active = hit-call score of the fitted dose curve at least 0.9, where 1 is the maximum; inactive = score below 0.9.

As a reminder, the AC50 is the concentration giving half of the maximal activity seen.

Read-out in this assay: Interleukin-1 alpha (IL1a), IL1A (gene 3552)
The experiment in a line: BSK_LPS_IL1a: BioMAP Diversity Plus: LPS Assay for Interleukin-1 alpha (IL1a) Biomarker Activity (AID 2283080). Conditions: primary human HUVEC with PBMC; actives raise or lower the signal. How it is done: BSK_LPS is a cell-based, multiplexed-readout assay that uses umbilical vein endothelium and peripheral blood mononuclear cells, a human vascular primary cell co-culture, with measurements taken at 24 hours after chemical dosing in a 96-well plate.BSK_LPS_IL1a is an assay component measured in the BSK_LPS assay. It measures IL-a antibody related to regulation of gene expression using ELISA technology.Data from the assay component BSK_LPS_IL1a was analyzed into 1 assay endpoint. This assay endpoint, BSK_LPS_IL1a, was analyzed with bidirectional fitting relative to DMSO as the negative control and baseline of activity. Using a type of binding reporter, gain or loss-of-signal activity can be used to understand changes in the signaling as they relate to the gene IL1A. Furthermore, this assay endpoint can be referred to as a primary readout, because this assay has produced multiple assay endpoints where this one serves a signaling function. To generalize the intended target to other relatable targets, this assay endpoint is annotated to the cytokine intended target family, where the subfamily is interleukins.
The levels of cell surface (or secreted, indicated by the prefix "s") biomarker endpoints were measured by ELISA. Overt cytotoxicity to cells in confluent adherent cultures (all systems other than the BT system) was assessed by measuring total protein levels using sulforhodamine B (SRB) staining in parallel cultures at the time of biomarker measurements, indicated as SRB endpoints. For proliferation assays for adherent cell types, individual cell types are cultured at sub-confluence and relative cell numbers quantified by SRB staining at time points optimized for each system (48 h: 3C and CASM3C systems; 72 h: BT and HDF3CGF systems; 96 h: SAg system). SRB was performed by staining cells with 0.1% SRB after fixation with 10% TCA and reading wells at 560 nm.Viability and proliferation of PBMC (T cells) was quantified by Alamar Blue reduction for the SAg and BT systems. For PBMC viability (referred to as PBMC Cytotoxicity within the assay endpoint names), cells were plated (75,000/well in a 96-well plate) and then chemical samples added for 1 h before addition of activators, SEB and TSST-1 (20 ng/mL final concentration each). Cells were incubated for 90 h. Then, Alamar Blue (20 uL/well) (Invitrogen, Cat DAL1100) was added for 6 h, and the plates were read with a fluorescence microplate reader at 546/580 nm (excitation/emission). For PBMC proliferation, cells were plated and activated as above but incubated for only 16 h prior to addition of Alamar Blue. Plates were read after 6 h.
Take `O=S(=O)(OCC(F)F)C(F)(F)F`: the result was inactive.

As to `FC(F)(F)C(F)(F)C(F)(F)CI`, the result was inactive.

`O=C(O)C(F)(F)C(F)(F)OC(F)(F)F`: the result was inactive.

Turning to `CCN(CC)c1ccc2c(C)cc(=O)oc2c1`, the outcome was inactive.

On to `O=C(CC(=O)C(F)(F)C(F)(F)F)C(F)(F)F`, for which the result was inactive.

For `Cc1ccc(S(=O)(=O)OCC(F)(F)C(F)(F)C(F)(F)C(F)(F)C(F)(F)C(F)F)cc1`, the outcome was inactive.

`CC(C)(C)C(=O)CC(=O)C(F)(F)C(F)(F)C(F)(F)F`: the result was inactive.

Turning to `OCC(F)(F)C(F)(F)C(F)(F)C(F)F`, the result was inactive.

Consider `OCC(F)(F)C(F)(F)C(F)(F)C(F)(F)C(F)(F)C(F)(F)F`, for which the outcome was inactive.

In the case of `C=CC(=O)OCC(F)(F)C(F)(F)C(F)(F)C(F)(F)COC(=O)C=C`, the AC50 was 20.2 µM (active) and 21.2 µM (active).

In the case of `CCc1c(Br)c(Br)c(Br)c(Br)c1Br`, the outcome was inactive.

As for `CCCCOCCOCCOC(=O)CCCCC(=O)OCCOCCOCCCC`, the outcome was inactive.

As for `O=P(O)(O)OCCC(F)(F)C(F)(F)C(F)(F)C(F)(F)C(F)(F)C(F)(F)F`, the result was inactive.

Consider `FC(F)(F)C(F)(F)C(F)(F)N(C(F)(F)C(F)(F)C(F)(F)F)C(F)(F)C(F)(F)C(F)(F)F`, for which the result was inactive.

On to `OCC(F)(F)C(F)(F)C(F)(F)C(F)(F)C(F)(F)C(F)F`, for which the outcome was inactive.

Consider `C=C(C)C(=O)OCCC(F)(F)C(F)(F)C(F)(F)C(F)(F)C(F)(C(F)(F)F)C(F)(F)F`, for which the outcome was inactive.

In the case of `O=C(O)C(F)(F)C(F)(F)C(F)(F)C(F)(F)C(F)(F)C(F)(F)C(F)(F)C(F)(F)C(F)(F)C(F)(F)C(F)(F)C(F)(F)C(F)(F)F`, the outcome was inactive.

`C=C(C)C(=O)OCC(F)(F)C(F)(F)C(F)(F)C(F)(F)C(F)(F)C(F)(F)C(F)(F)F`: the result was inactive.

With `CCCCCCCCC(F)(F)C(F)(F)C(F)(F)C(F)(F)C(F)(F)C(F)(F)F`, the result was inactive.

Consider `O=S(=O)(O)C(F)(F)C(F)(F)C(F)(F)C(F)(F)C(F)(F)C(F)(F)C(F)(F)F`, for which the outcome was inactive.

For `O=C(O)C(F)(OC(F)(F)C(F)(OC(F)(F)C(F)(OC(F)(F)C(F)(F)C(F)(F)F)C(F)(F)F)C(F)(F)F)C(F)(F)F` (stereo not given), the outcome was inactive.

In the case of `N=C(N)C(F)(F)C(F)(F)C(F)(F)C(F)(F)C(F)(F)C(F)(F)C(F)(F)F`, the result was inactive and the AC50 is 38.2 µM (active).

Regarding `FC(F)(F)C(F)(F)CNCC(F)(F)C(F)(F)F`, the result was inactive.

Regarding `C=CC(=O)OCC(F)(F)C(F)(F)C(F)(F)C(F)(F)C(F)(F)C(F)(F)C(F)(F)F`, the result was inactive.

With `OCCCC(F)(F)C(F)(F)C(F)(F)C(F)(F)C(F)(F)C(F)(F)C(F)(F)F`, the half-maximal activity concentration (AC50) is 46 µM (active) and the outcome was inactive.

For `O=C(O)C=C(C(F)(F)F)C(F)(F)F`, the result was inactive.

`FC(F)(Br)C(F)(F)C(F)(F)C(F)(F)C(F)(F)C(F)(F)Br`: the outcome was inactive.

For `C#C[C@]1(O)CC[C@H]2[C@@H]3CCc4cc(OC)ccc4[C@H]3CC[C@@]21C`, the half-maximal activity concentration (AC50) was 31.1 µM (active).

With `CCCCC(CC)COP(=O)(O)OCC(CC)CCCC` (stereo not given), the outcome was inactive.

With `FC(F)(F)C(F)(F)C(F)(F)C(F)(F)C(F)(F)CCI`, the result was inactive.

For `O=C(O)C(F)(F)C(F)(F)C(F)(F)C(F)(F)C(F)(F)C(F)(F)C(F)(F)C(F)(F)Cl`, the result was inactive.

As to `OCC(F)(F)C(F)(F)C(F)(F)F`, the outcome was inactive.

For the compound `FC1CC(F)(F)C(F)(F)C1(F)F` (stereo not given), the outcome was inactive.

Regarding `CC(CCl)OP(=O)(OC(C)CCl)OC(C)CCl` (stereo not given), the outcome was inactive.

As for `OCCCC(F)(F)C(F)(F)C(F)(F)F`, the outcome was inactive.

As for `CCO[Si](CCC(F)(F)C(F)(F)C(F)(F)C(F)(F)C(F)(F)C(F)(F)F)(OCC)OCC`, the outcome was inactive.

`CS(C)(=O)=O`: the result was inactive.

With `O=C(O)C(F)(F)C(F)(F)C(F)(F)C(F)(F)C(F)(F)C(F)(F)C(F)(F)C(F)(F)C(F)(F)C(F)(F)C(F)(F)C(F)(F)F`, the outcome was inactive.

Source of the values: PubChem BioAssay (EPA / NIEHS).
